Assay results from PubChem BioAssay AID602452 (National Center for Advancing Translational Sciences (NCATS), 2012).
Calls of active or inactive are those of the source. The rule behind the calls is not given here.

assay: qHTS Assay for Inhibitors of Influenza NS1 Protein Function: SAR Using NS1 and pYES strains; settings: yeast NS1-expressing strain growth, OD at 60 h; stronger effect = higher value
Text: Influenza is a world-wide public health problem and emerging forms of the virus have the potential to cause a pandemic of equal or greater magnitude to the outbreaks recorded in 1918, 1957 or 1968. Vaccine development is proceeding and there also exist two classes of anti-influenza compounds. However these therapeutic modalities are neither fully effective nor widely enough available to fulfill global needs. In addition their potential usefulness against newly emergent strains is not known. Efforts are needed to develop novel agents against influenza virus, including broad-spectrum agents. Identification of small molecules that inhibit NS1 function either directly or by interfering with specific cellular pathways may be a key to increasing our defense against the virus.
We have miniaturized and optimized a cell based assay in which NS1 from influenza A is expressed in the budding yeast S. cerevisiae. NS1 is a multi-functional protein that counters the host innate immune response and facilitates viral versus cellular gene expression. Expression of NS1 causes a pronounced slow growth phenotype in yeast due to its intrinsic molecular activities. Small molecules that suppress the slow growth phenotype can be identified by a straightforward growth recovery assay using optical density (OD) as the measurement. The same yeast strain not expressing NS1 was used as positive control in the yeast growth recovery assay.
Hits resulting from the primary screen and other follow-up screens, were tested using the same yeast strain that was used in the primary assay (NS1) but as control, were compared to a strain that lacks NS1 (pYES).
NIH Chemical Genomics Center [NCGC]
NIH Molecular Libraries Probe Centers Network [MLPCN]
Assay Submitter (PI): Daniel Engel, University of Virgina
Strain 9526-6-2 (MATa his3Delta1 leu2Delta0 lys2Delta0 ura3Delta0 pdr1::KanMX4 pdr3::KanMX4) was a gift from Dan Burke. It was derived by tetrad dissection from two parent strains that had been modified by one step gene replacements. The pdr1::KanMX4 was constructed in BY4741 (MATa his3Delta1 leu2Delta0 met15Delta0 ura3Delta0) and the pdr3::KanMX4 was constructed in BY4742 (MATalpha his3Delta1 leu2Delta0 met15Delta0 ura3Delta0). PCR-mediated one-step gene replacements, matings and tetrad dissections were performed as described previously.[i] The strain 9526-6-2/pYES-NS1 was generated by transformation of 9526-6-2 with the plasmid pYES-NS1 and maintained on synthetic complete medium (SC) lacking uracil. For growth experiments and library screening, a single transformed colony was grown overnight, and the cell number was determined by using a Coulter counter (Beckman Coulter Corp.). The cells were diluted to 5 x 10^5 cells/mL in SC lacking uracil and containing raffinose and 2% galactose. A portion of this culture was added to preplated test compounds such that the final dimethyl sulfoxide (DMSO) concentration was 1%. Optical density readings at 600 nm (OD600) were taken using a Thermomax microplate reader (Molecular Devices).

SMILES	OD (growth)
Cc1ccc(-n2nc(C)c3c(-c4ccc(O)c(O)c4)c(C#N)c(N)nc32)cc1C	0.515 (active)
COc1cc(-c2ccnc3c2c(C)nn3-c2cccc(C(F)(F)F)c2)ccc1O	0.366 (active)
Cc1nn(-c2ccc(Cl)cc2)c2nc(N)c(C#N)c(-c3ccc(O)c(O)c3)c12	0.384 (active)
COc1cc(-c2c(C#N)c(N)nc3c2c(C)nn3-c2ccc(F)cc2)ccc1O	0.396 (active)
COc1cc(-c2ccnc3c2c(C)nn3-c2ccc(C(F)(F)F)cc2)ccc1O	0.46 (active)

same assay, conditions: yeast NS1-expressing strain growth, OD at 60 h; measured here: pYES control strain growth; stronger effect = higher value

SMILES	OD (growth)
Cc1ccc(-n2nc(C)c3c(-c4ccc(O)c(O)c4)c(C#N)c(N)nc32)cc1C	0.536
COc1cc(-c2ccnc3c2c(C)nn3-c2cccc(C(F)(F)F)c2)ccc1O	0.551
Cc1nn(-c2ccc(Cl)cc2)c2nc(N)c(C#N)c(-c3ccc(O)c(O)c3)c12	0.572
COc1cc(-c2c(C#N)c(N)nc3c2c(C)nn3-c2ccc(F)cc2)ccc1O	0.591
COc1cc(-c2ccnc3c2c(C)nn3-c2ccc(C(F)(F)F)cc2)ccc1O	0.56
